High-throughput results as filed in PubChem.
Most compounds without a hit are left out; they make up all but 2.1% or so of the library.
A549_viability: Nrf2 qHTS screen for inhibitors: counterscreen for cytotoxicity; A549 ARE-Fluc cells, CellTiter-Fluor viability, 18-24 h; Potency, µM (series often up to 46 µM), for the others: top-dose activity change, negative = cytotoxicity, most hits filed as inhibitors; 390,000 tested, 0.16% active; note: potency is the fitted concentration of half-maximal effect; % is set by controls: 0 for no effect and ±100 for the full control effect
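A549 ARE-Fluc cells in 5% FBS OPTI-MEM, 5000 cells/well, rested 2 h then exposed to compounds in concentration-response for 18-24 h at 37 °C. Viability by CellTiter-Fluor fluorescence (Ex 405/Em 525) after 30 min; luciferase luminescence (BugLite, 15 min, RT) read afterwards.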
miR-21_act: qHTS Assay for Modulators of miRNAs and/orActivators of miR-21. HeLa miR-21 FLuc reporter, luciferase, 48 h. Potency, µM (doses to about 38.3 µM), for inactives: at the top dose activity change, positive = activation, hits mostly activators. 340,000 tested, under 10 active;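 note: % of control where 0% means no effect; miR-21 action dims this reporter so a rising signal means less miR-21 action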
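Compounds were titrated across several concentrations (up to approximately 40 uM) and incubated 48 hours with HeLa miR-21-FLuc reporter cells (miR-21 target sequence downstream of FLuc, endogenous miR-21). Readout was firefly luciferase luminescence after lytic detection reagent.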
Nrf2_inh: Nrf2 qHTS screen for inhibitors; A549 ARE-Fluc reporter, luciferase luminescence, 18-24 h; Potency, µM (titrated, usually from 46 µM), for inactives: top-dose activity change, negative = inhibition, usual class: inhibitors; 360,000 tested, 2.1% active; note: potency is the fitted concentration of half-maximal effect; % is set by controls: 0 for no effect and ±100 for the full control effect; nearly all actives have a fitted effect of over 60% in size
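Nrf2 activity is the BugLite luminescence, read 15 min after reagent at room temperature, following CellTiter-Fluor cytotoxicity readout (30 min, 37C). Compound titrations were applied for 18-24 h to 5000 A549 ARE_Fluc cells/well in 5% FBS OPTI-MEM.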
GRP78_ERSR_act: qHTS for Inducers of the Endoplasmic Reticulum Stress Response (ERSR) in Human Glioma: qHTS; U87-MG GRP78 promoter luciferase reporter, 16 h; Potency, µM, without a hit: at the highest dose activation, hits mostly activators; 420,000 tested, 0.02% active; AID 602332, 2012; note: potency is the fitted concentration of half-maximal effect; series mostly up to about 76 µM; % of control where 0% means no effect; nearly all actives have a fitted effect of over 35% in size
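Stably transfected U87-MG human glioma cells carrying a GRP78-based luminescent sensor were seeded at 1000 cells/well, pin-dosed with compounds and incubated 16 h. Luciferase reagent was then added, and end-point luminescence was read after 10 min at room temperature.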
TSG101-PTAP_inh: qHTS Assay for Iinhibitors of HIV-1 Budding by Blocking the Interaction of PTAP/TSG101. Tumor susceptibility gene 101 protein (Homo sapiens), Q99816. Potency, µM (titrated, usually from 115 µM), inactives show at the highest dose activity change, negative = inhibition, usual class: inhibitors. Fluorescence polarization, FITC-PTAP peptide / Tsg101 binding. 340,000 tested, under 10 active. AID 493005, 2010; active = well fitted inhibition curve with a large enough effect in the main read-out, with a control signal flat, not every such curve was filed as active; inconclusive = small, poorly fitted or top-dose-only effect, or effect the other way, or a change in a side signal; inactive = no such curve, though single readings can be large or run the other way; note: potency is the fitted concentration of half-maximal effect; % of control where 0% means no effect
Target sequence (Q99816 whole entry, looked up): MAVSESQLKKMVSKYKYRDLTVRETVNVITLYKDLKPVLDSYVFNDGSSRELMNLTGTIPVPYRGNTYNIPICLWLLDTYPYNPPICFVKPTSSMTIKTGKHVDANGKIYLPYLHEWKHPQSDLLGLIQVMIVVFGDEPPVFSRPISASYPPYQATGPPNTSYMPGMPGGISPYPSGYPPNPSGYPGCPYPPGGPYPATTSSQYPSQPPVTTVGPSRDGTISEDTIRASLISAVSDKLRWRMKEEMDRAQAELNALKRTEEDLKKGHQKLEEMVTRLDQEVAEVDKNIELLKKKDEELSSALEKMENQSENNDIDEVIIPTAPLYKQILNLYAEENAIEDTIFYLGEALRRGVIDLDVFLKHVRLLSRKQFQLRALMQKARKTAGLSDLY
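Compounds were pin-transferred onto Tsg101 binding domain (10 uM final) in HEPES pH 7.5 buffer, then FITC-PTAP peptide was added at 50 nM final. After 20 min at RT, polarization reported peptide displacement across a qHTS concentration series.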
Nrf2_activator: qHTS of Nrf2 Activators. Potency, µM (top dose mostly 46.1 µM), without a hit: top-dose activation, hits mostly activators. AREc32 ARE-luciferase reporter (MCF7-derived line), luminescence, 24 h. AID 624171, 2012. 410,000 tested, 0.31% active; note: potency is the fitted concentration of half-maximal effect; % of control where 0% means no effect; nearly all actives have a fitted effect of over 65% in size
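For detection, Steady-Glo was added and plates sat 30 min at RT; before that, AREc32_Fluc cells grown overnight in OPTI-MEM/5% FBS had been treated with 23 nL compound for 24 hr at 37 deg C.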
Numbers without * were called inactive; u = inconclusive; x = no result given. Unless noted, calls come from the whole dose curve; as a rule, active = well fitted curve in the direction sought with a large enough effect; inconclusive = small, poorly fitted or top-dose-only effect, or another doubt; inactive = no such curve, though single readings can be large; an effect the other way counts as inactive or inconclusive.

SMILES A549_viability miR-21_act Nrf2_inh GRP78_ERSR_act TSG101-PTAP_inh Nrf2_activator
Cc1cccc(-n2nnc(C(=O)Nc3ccc(F)cc3)c2N)c1 -11% -27% u 0% -5% 2%
COc1cc(/C=N/Nc2ccccn2)ccc1O -4% -53% u 3% -2% 8.9µM*
O=[N+]([O-])c1cc(-c2nc(-c3ccccc3)no2)ccc1N1CCOCC1 0% 19% 23µM* -6% x 7%
C=CCn1c(O)c(N=NC(=S)Nc2ccccc2F)c2ccccc21 u 25% u -4% 0% 0%
CCN(C(=O)COC(=O)/C=C/c1ccc(Cl)c(Cl)c1)c1c(N)n(Cc2ccccc2)c(=O)[nH]c1=O -14% x 15µM* -3% -1% 0%
O=C(c1ccccc1)c1ccccn1 3% 1% -4% -1% 0% 3%
COc1ccc(/C=N/NC(=O)c2cc(C(C)(C)C)[nH]n2)cc1COc1ccc(F)cc1F u 12% 21µM* -7% -7% -1%
CCOC(=O)Nc1sc(C(=O)N(CC)CC)c(C)c1C(=O)OCC -12% -6% -15% 0% -8% -1%
Cc1cc(C)c(NC(=O)COC(=O)c2cc([N+](=O)[O-])ccc2N2CCOCC2)c(C)c1 -3% -15% 4% -3% -4% 3%
S=C(NCCCNc1ccc(Br)cn1)NCCCc1cnc[nH]1 0% x -10% x x x
Cc1ccc(NC(=O)c2cc(=O)c3ccccc3o2)cc1S(=O)(=O)N1CCCCC1 -20% u 16µM* -5% -3% 0%
COc1ccc(OC)c2sc(NC(=O)CCS(=O)(=O)c3ccccc3)nc12 -9% x u 14% -3% 5µM*
Cc1cccc(CNC(=O)c2cnn(-c3nccc(-c4cc5ccccc5o4)n3)c2C2CC2)n1 x x x -2% x x
Cc1ccc(CNCc2c(C(=O)O)n(Cc3ccc(C)cc3)c3cc(C)ccc23)cc1 u u u 1% x -1%
